Experimental findings from PubChem BioAssay (NCATS) are described below.

Records with an inconclusive call do not appear. The source made the active and inactive calls. Unless noted, the call rests on the fitted dose curve; in most records, active means well fitted curve in the direction sought with a large enough effect; inconclusive means small, poorly fitted or top-dose-only effect, or another doubt; inactive means no such curve, though single readings can be large; an effect the other way counts as inactive or inconclusive. A value given as a limit tells only on which side of the number the result lay.

A short description of experiment [1]: Confirmatory qHTS for small molecule stabilizers of the endoplasmic reticulum resident proteome: Secreted ER Calcium Modulated Protein (SERCaMP) assay (AID 1508628).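 Further: SH-SY5Y cells given compound 16 h then thapsigargin 100 nM for 4 h; on the % scale 0 is the no-effect control and ±100 the full control effect; nearly all actives have a fitted effect of over 40% in size.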 Put shortly:
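We seeded SH-SY5Y-GLuc-SERCaMP cells, added compounds (three concentrations in the primary run, eleven up to 76.6 uM in confirmation), incubated 16 h, depleted ER calcium with thapsigargin, and read luciferase 4 h later.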

Experiment [2] is described as follows: Cell Viability qHTS for small molecule stabilizers of the endoplasmic reticulum resident proteome (AID 1508629).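 Further: human SH-SY5Y neuroblastoma cells carrying the GLuc-SERCaMP reporter; compound exposure about 46 h in total before the viability read; on the % scale 0 is the no-effect control and ±100 the full control effect.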 The conditions noted are these: cell viability counter-screen, 100 nM thapsigargin for final 4 h.
Experiment [3] deals with Rap guanine nucleotide exchange factor 3 (Homo sapiens) (UniProt O95398). Nature of the experiment: Confirmatory qHTS for antagonist of cAMP-regulated guanine nucleotide exchange factor 3 (EPAC1) (AID 1645880).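 Further: plate controls were DMSO only for no effect and full effect of the ATA control for full effect; nearly all actives have a fitted effect of over 55% in size.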 Put shortly: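 Nucleotide exchange uses 100 nM EPAC1, 250 nM RAP1B-BODIPY-GDP and 50 uM GDP, with compounds in a concentration-titration series. After 5 min at room temperature, fluorescence (480 nm ex/540 nm em) is read every 5 min for 30 min. Data are normalized to control ATA and DMSO.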
Rap guanine nucleotide exchange factor 3 (Homo sapiens), sequence (O95398 whole entry, looked up): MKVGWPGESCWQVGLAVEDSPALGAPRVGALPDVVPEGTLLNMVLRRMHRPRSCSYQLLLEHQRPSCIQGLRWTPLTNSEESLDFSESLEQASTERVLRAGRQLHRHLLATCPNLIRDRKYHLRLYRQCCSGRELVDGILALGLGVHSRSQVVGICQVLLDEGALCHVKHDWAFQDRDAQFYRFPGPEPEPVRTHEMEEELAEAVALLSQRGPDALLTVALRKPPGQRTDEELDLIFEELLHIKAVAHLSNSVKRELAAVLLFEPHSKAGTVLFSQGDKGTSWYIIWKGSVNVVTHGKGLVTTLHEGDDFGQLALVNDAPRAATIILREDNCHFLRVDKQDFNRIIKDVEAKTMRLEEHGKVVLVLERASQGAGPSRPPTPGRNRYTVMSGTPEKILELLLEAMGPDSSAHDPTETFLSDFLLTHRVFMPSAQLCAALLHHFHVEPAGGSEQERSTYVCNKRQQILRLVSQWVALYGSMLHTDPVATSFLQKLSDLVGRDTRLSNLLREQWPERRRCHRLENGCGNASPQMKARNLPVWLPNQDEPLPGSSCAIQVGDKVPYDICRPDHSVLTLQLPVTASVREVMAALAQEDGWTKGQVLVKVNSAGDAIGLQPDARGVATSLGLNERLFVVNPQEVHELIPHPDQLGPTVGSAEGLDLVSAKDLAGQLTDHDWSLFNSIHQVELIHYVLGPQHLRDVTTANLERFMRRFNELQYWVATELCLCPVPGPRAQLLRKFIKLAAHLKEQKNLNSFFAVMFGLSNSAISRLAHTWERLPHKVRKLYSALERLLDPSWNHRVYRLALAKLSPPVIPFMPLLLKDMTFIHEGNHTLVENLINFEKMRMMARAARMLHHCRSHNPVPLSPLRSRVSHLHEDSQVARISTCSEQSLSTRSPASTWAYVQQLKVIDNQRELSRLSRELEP

Experiment [4] shares this target. Nature of the experiment: Confirmatory qHTS for agonist of cAMP-regulated guanine nucleotide exchange factor 3 (EPAC1) (AID 1645881).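 Further: EPAC1 catalysed release of BODIPY-GDP from Rap1B seen as fluorescence loss; 100% = effect of cAMP agonist control; nearly all actives have a fitted effect of over 75% in size.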
Experiment [5] has as its target Rap guanine nucleotide exchange factor 4 (Homo sapiens) (UniProt Q8WZA2). The experiment is described as follows: Confirmatory qHTS for agonist of cAMP-regulated guanine nucleotide exchange factor 4 (EPAC2) (AID 1645884).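 Further: nucleotide exchange releases bodipy-GDP from Rap1 and this lowers its fluorescence; on the % scale 0 is the no-effect control and ±100 the full control effect; nearly all actives have a fitted effect of over 65% in size.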
Experiment [6] has as its target Rap guanine nucleotide exchange factor 3 (Homo sapiens) (UniProt O95398). Nature of the experiment: Counterscreen qHTS for antagonist of cAMP-regulated guanine nucleotide exchange factor 3 (EPAC1) (AID 1645888).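 Further: fluorescence loss as bound BODIPY-GDP is released from Rap1B; % of control where 0% means no effect.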 Put shortly: (§1)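 Rap1B-BODIPY-GDP 250 nM + GDP 50 uM; cpds 7-pt, final 9.74 nM–152 uM (activator mode) or from 7.32 nM upwards (inhibitor mode); RT; FI 480/540 nm at 5 and 30 min, then ± cAMP, reread.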

Experiment [7] shares this target. Nature of the experiment: Counterscreen qHTS for agonist of cAMP-regulated guanine nucleotide exchange factor 3 (EPAC1) (AID 1645889). Further: % of control where 0% means no effect; nearly all actives have a fitted effect of over 40% in size. Put shortly: as §1
In experiment [8] the target is Lysosomal acid glucosylceramidase (Homo sapiens) (UniProt P04062). The experiment is described as follows: Glucocerebrosidase-p2 (AID 348; in the data active means potency below about 10 µM; further: potency means the concentration at half of the fitted maximal effect). To be noted: purified GBA, blue fluorogenic substrate, 40 min. Put shortly:
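Compounds titrated from 0.6 nM upwards against 0.2 nM enzyme in pH 5.9 citric acid/KH2PO4, taurocholate, tween-20; blue fluorogenic substrate 80 uM, 40 min room temperature, stopped and read Ex 365/Em 440 for AC50.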

Experiment [9] has as its target Glucocorticoid receptor (Homo sapiens) (UniProt P04150). Nature of the experiment: GR-GFP Redistribution (AID 450;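 active means compounds whose dose series gives a full or clear partial fitted curve of increased nuclear translocation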; further: potency means the concentration at half of the fitted maximal effect). The conditions noted are these: U2OS GR-GFP nuclear translocation, laser cytometry, 2 h.
For experiment [10] the target is unchanged. Nature of the experiment: GR-EFC Redistribution (AID 451; calls by dose curve; further: potency means the concentration at half of the fitted maximal effect). The conditions noted are these: CHO-K1 GR-EFC translocation, beta-gal luminescence, 2 h. Put shortly:
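Translocation of GR-ED fusion to nuclear EA restores b-gal, read by luminescence after 1 h room-temperature detection. Engineered CHO-K1 biosensor cells, 1,000/well, exposed 2 h at 37 C to titrations up to 46 uM final.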

The target of experiment [11] is Mitogen-activated protein kinase 10 (Mus musculus) (UniProt Q61831). Nature of the experiment: JNK3 AlphaScreen Assay (AID 530; active means well fitted curve in either direction with a large enough effect, not every such curve was filed as active;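 further: kinase came from lysate of stimulated human HepG2 cells; signal reports phosphorylation of biotinylated GST-cJun 1-79 at Ser73 with 10 µM ATP; on the % scale 0 is the no-effect control and ±100 the full control effect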). Put shortly: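 Room-temperature AlphaScreen kinase assay; pre-activated HepG2 lysate as JNK3 source, biotin-GST-cJun(1-79) substrate, 10 uM ATP, compound 15 min preincubation.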
In experiment [12] the target is 3',5'-cyclic-AMP phosphodiesterase 4B (Homo sapiens) (UniProt Q07343). Nature of the experiment: qHTS Assay for Inhibitors of PDE-IV (AID 607; active means well fitted activation curve with a large enough effect in the main read-out, with a control signal flat, not every such curve was filed as active; further: % of control where 0% means no effect). Put shortly: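 The readout is membrane depolarisation from a cAMP-sensing CNG channel, detected with a potential dye at ex 535/em 590. Cells were HEK293-derived (endogenous PDE-IV) at 1000 cells/well, titrated up to 22.9 uM final.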
3',5'-cyclic-AMP phosphodiesterase 4B (Homo sapiens), sequence (Q07343 whole entry, looked up): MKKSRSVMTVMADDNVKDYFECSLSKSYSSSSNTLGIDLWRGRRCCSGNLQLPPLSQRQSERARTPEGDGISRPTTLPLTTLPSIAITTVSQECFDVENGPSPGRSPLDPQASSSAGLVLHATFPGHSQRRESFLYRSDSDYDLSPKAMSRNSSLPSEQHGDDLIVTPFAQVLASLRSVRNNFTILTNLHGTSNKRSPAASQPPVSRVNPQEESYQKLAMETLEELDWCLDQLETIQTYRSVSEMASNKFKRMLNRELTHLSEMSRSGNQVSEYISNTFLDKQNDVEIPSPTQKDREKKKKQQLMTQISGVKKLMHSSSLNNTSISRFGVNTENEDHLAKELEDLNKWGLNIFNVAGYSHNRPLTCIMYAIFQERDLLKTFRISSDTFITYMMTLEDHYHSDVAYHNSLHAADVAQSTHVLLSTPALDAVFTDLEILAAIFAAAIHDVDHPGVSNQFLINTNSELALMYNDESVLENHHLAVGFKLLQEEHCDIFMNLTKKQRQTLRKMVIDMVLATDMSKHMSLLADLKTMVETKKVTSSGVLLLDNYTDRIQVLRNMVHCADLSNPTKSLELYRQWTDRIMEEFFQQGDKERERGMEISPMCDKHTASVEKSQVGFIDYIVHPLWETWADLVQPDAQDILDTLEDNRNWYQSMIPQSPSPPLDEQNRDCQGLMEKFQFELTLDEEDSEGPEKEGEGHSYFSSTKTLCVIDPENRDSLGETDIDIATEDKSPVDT

Experiment [13] in a line: qHTS Assay for Identification of Small Molecule Agonists for Hypoxia Response Element Signaling Pathway (AID 914; active means well fitted activation curve with a large enough effect in the signal ratio, with a control signal flat, not every such curve was filed as active; the % refers to the signal ratio; further: potency means the concentration at half of the fitted maximal effect). The conditions noted are these: ME-180 HRE-bla reporter, beta-lactamase ratio, CoCl2, 17 h; activation: stronger effect = higher value. Put shortly: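 In Opti-MEM containing 0.5% dialyzed FBS and 10 mM HEPES, ME-180 HRE-bla cells received a compound titration and EC50 CoCl2. They were incubated 17 hours, then CCF4-loaded 2.5 hours at room temperature before ratio reading.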

Experiment [14] is described as follows: Counterscreen qHTS for small molecule stabilizers of the endoplasmic reticulum resident proteome: GLuc-NoTag assay (AID 1508627).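 Further: SH-SY5Y cells given compound then 100 nM thapsigargin to empty ER calcium; 0% = thapsigargin alone and -100% = DMSO vehicle control.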 Put shortly: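 Luminescence of Gaussia luciferase secreted into the medium (coelenterazine, 0.07x final, unlysed cells) was the read-out. Human SH-SY5Y neuroblastoma cells constitutively secreting untagged GLuc received compound for 19 h, then 100 nM thapsigargin for 4 h.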

A short description of experiment [15]: AP1 Signaling Pathway (AID 357; active means well fitted curve in either direction with a large enough effect, not every such curve was filed as active;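 further: ME-180 reporter cells stimulated with EGF at its EC50 level; on the % scale 0 is the no-effect control and ±100 the full control effect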). The conditions noted are these: ME-180 AP-1-bla reporter, EGF-induced, beta-lactamase ratio, 5 h; at 7.69 µM (top of the series) unless noted. Put shortly:
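Titration-series screen for positive or negative modulators of EC50 EGF-induced signaling in ME-180 cells carrying an AP-1-driven beta-lactamase reporter. After 5 hours at 37 degrees Celsius, CCF4 460nm/530nm emission ratio gave %Activity; AC50 values derived.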

Experiment [16] addresses Cytochrome P450 1A2 (Homo sapiens) (UniProt P05177). The experiment is described as follows: p450-cyp1a2 (AID 410; calls by dose curve; further: potency means the concentration at half of the fitted maximal effect). Put shortly: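 Inhibition was calculated relative to 57 uM furafylline (full inhibition). The reaction used human CYP1A2 at 20nM with Luciferin-ME at its Km, 100uM, driven by an NADPH-regenerating system for 60 min at room temperature.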
Experiment [17] in a line: NFAT Signaling Pathway (AID 444; active means well fitted curve in either direction with a large enough effect, not every such curve was filed as active;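 further: carbachol stimulus at about its EC50 of 1 µM final; on the % scale 0 is the no-effect control and ±100 the full control effect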). The conditions noted are these: Jurkat NFAT-bla M1, carbachol, beta-lactamase ratio, 5 h; at 7.69 µM (top of the series) unless noted. Put shortly: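 Read-out: CCF4 FRET ratio (460 nm/530 nm) after 1 h RT dye loading, used for %activity and AC50 from titration series. Cells: Jurkat NFAT-β-lactamase/M1 line, treated with compound plus 1 uM carbachol for 5 h, 37 °C.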

The nature of experiment [18]: Stat Signaling Pathway (AID 446; active means well fitted curve in either direction with a large enough effect, not every such curve was filed as active). To be noted: ME-180 SIE beta-lactamase reporter, IL-6 stimulated, 5 h; at 7.69 µM (top of the series) unless noted. Put shortly:
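Screening format detects activators and inhibitors alike: ME-180 SIE-bla cells stimulated at 40 pM IL-6 for 5 hrs with compound, then dual-emission beta-lactamase read at 405 nm excitation.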

The nature of experiment [19]: qHTS Assay for Lipid Storage Modulators (AID 1519; calls by dose curve). The conditions noted are these: Drosophila S3 cells, BODIPY lipid droplet/cell ratio, laser cytometry, cells loaded with oleic acid. Put shortly: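 Cells seeded at 5,000 per well were treated with compounds over a concentration series and loaded with oleic acid (400 uM, as added). Lipid droplet fluorescence (488 nm excitation, 500-530 nm channel) was read by laser-scanning cytometry and normalized to 20 uM Triacsin C.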

Experiment [20] addresses Dual specificity protein kinase CLK4 (Homo sapiens) (UniProt Q9HAZ1). The experiment is described as follows: qHTS Assay for Inhibitors of CDC-like Kinase 4 (Kinase-Glo Assay) (AID 1770). Further: on the % scale 0 is the no-effect control and ±100 the full control effect; nearly all actives have a fitted effect of over 65% in size. Put shortly:
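Recombinant human Clk4 (25 nM) phosphorylated RS repeat peptide (100 uM) with 1 uM ATP in Tris pH 7.5/MgCl2/EGTA/DTT/Triton buffer for 4.5 h at room temperature. Residual ATP was quantified by Kinase-Glo luciferase luminescence.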

The target is the same in experiment [21]. Nature of the experiment: qHTS Assay for Inhibitors of CDC-like Kinase 4 (ADP-Glo Assay) (AID 1771). Further: on the % scale 0 is the no-effect control and ±100 the full control effect; nearly all actives have a fitted effect of over 70% in size. Put shortly: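 Kinase reaction: Clk4 at 25 nM, RS repeat peptide substrate at 100 uM, ATP at 1 uM, 1 hr, room temperature. Product ADP detected as luciferase signal via ADP-Glo.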
The target is the same in experiment [22]. The experiment is described as follows: qHTS Assay for Inhibitors of CDC-like Kinase 4 (ADP-FP Assay) (AID 1795). Further: on the % scale 0 is the no-effect control and ±100 the full control effect; nearly all actives have a fitted effect of over 60% in size. Put shortly:
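Recombinant human Clk4 (6.25 nM) phosphorylated RS repeat peptide (100 uM) with 1 uM ATP in Tris pH 7.5/MgCl2/EGTA/DTT/Triton buffer for one hour. ADP was quantified by Transcreener competitive fluorescence polarization against an ADP calibration curve.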

Experiment [23] addresses Ubiquitin carboxyl-terminal hydrolase 1 (Homo sapiens) (UniProt O94782). Nature of the experiment: Inhibitors of USP1/UAF1: Pilot qHTS (AID 504865).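 Further: rhodamine fluorescence freed from ubiquitin-rhodamine substrate followed over time; top concentration of the series differs between compounds; on the % scale 0 is the no-effect control and ±100 the full control effect; nearly all actives have a fitted effect of over 35% in size.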 Put shortly:
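USP1/UAF1 complex (1nM) preincubated with compound 15 min at room temperature, then Ub-Rho substrate (150nM final) added. Fluorescence read kinetically at 480/540 nm, 6 reads every 60 seconds. Buffer: 50mM HEPES pH 7.8, 0.5mM EDTA, 0.1 mg/ml BSA, 1mM TCEP, 0.01% Tween-20.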

Dual specificity protein kinase CLK4 (Homo sapiens), sequence (Q9HAZ1 whole entry, looked up): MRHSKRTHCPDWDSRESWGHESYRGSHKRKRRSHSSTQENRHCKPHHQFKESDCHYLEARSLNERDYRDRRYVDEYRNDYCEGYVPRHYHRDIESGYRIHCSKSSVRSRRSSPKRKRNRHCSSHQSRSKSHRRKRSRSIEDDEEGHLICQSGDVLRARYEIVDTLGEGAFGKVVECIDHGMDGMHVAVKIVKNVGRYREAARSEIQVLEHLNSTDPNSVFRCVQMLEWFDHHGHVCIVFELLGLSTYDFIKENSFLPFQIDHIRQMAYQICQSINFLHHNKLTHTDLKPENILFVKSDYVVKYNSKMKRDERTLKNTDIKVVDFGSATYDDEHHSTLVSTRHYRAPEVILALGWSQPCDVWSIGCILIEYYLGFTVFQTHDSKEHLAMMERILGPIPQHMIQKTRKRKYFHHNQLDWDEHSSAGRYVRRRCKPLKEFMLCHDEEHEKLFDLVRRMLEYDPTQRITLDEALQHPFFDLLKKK
Glucocorticoid receptor (Homo sapiens), sequence (P04150 whole entry, looked up): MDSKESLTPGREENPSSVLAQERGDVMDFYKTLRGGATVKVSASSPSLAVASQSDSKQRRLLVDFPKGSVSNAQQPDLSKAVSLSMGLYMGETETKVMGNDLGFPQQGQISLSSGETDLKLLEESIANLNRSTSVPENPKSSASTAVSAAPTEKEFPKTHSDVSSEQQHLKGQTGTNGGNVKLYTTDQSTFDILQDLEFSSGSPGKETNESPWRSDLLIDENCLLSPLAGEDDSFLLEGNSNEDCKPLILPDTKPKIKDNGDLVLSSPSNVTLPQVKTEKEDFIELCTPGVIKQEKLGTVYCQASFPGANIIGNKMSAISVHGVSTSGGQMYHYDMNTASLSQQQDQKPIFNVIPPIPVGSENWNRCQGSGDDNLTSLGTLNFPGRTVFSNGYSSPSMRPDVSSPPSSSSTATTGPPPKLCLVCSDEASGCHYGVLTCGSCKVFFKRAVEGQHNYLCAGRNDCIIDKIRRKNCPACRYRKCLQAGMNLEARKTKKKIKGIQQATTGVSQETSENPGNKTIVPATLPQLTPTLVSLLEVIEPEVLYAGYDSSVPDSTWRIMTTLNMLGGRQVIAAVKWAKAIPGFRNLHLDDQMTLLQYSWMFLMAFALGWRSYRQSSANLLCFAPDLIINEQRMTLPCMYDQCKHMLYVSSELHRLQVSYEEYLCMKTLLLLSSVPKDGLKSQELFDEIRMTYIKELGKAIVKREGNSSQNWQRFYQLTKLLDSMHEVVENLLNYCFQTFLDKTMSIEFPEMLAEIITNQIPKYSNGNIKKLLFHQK
Lysosomal acid glucosylceramidase (Homo sapiens), sequence (P04062 whole entry, looked up): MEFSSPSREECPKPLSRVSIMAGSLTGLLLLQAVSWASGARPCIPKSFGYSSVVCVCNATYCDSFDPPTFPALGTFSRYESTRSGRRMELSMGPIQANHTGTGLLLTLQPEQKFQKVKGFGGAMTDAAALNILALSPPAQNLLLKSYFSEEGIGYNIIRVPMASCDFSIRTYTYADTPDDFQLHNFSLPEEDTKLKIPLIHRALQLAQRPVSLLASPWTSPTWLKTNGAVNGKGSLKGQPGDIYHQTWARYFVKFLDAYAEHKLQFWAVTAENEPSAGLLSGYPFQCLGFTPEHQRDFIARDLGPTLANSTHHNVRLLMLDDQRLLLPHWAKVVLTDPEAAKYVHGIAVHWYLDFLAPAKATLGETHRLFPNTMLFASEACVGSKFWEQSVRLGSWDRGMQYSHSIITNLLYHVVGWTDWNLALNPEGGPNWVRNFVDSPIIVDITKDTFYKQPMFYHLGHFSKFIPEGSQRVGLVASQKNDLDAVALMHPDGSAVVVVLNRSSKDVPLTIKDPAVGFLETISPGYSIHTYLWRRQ
Cytochrome P450 1A2 (Homo sapiens), sequence (P05177 whole entry, looked up): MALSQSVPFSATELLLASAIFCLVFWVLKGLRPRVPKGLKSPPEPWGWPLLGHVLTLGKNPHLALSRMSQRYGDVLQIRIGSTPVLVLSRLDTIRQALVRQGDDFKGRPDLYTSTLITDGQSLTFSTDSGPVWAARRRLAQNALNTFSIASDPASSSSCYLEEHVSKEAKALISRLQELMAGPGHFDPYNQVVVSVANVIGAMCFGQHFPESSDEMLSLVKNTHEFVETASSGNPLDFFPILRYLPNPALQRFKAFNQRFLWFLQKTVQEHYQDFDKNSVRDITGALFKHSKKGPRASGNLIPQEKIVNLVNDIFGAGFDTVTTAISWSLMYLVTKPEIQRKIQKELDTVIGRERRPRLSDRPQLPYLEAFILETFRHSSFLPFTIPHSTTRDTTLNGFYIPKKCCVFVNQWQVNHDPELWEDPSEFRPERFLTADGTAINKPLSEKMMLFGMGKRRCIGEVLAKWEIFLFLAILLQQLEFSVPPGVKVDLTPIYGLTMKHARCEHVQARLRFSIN
Rap guanine nucleotide exchange factor 4 (Homo sapiens), sequence (Q8WZA2 whole entry, looked up): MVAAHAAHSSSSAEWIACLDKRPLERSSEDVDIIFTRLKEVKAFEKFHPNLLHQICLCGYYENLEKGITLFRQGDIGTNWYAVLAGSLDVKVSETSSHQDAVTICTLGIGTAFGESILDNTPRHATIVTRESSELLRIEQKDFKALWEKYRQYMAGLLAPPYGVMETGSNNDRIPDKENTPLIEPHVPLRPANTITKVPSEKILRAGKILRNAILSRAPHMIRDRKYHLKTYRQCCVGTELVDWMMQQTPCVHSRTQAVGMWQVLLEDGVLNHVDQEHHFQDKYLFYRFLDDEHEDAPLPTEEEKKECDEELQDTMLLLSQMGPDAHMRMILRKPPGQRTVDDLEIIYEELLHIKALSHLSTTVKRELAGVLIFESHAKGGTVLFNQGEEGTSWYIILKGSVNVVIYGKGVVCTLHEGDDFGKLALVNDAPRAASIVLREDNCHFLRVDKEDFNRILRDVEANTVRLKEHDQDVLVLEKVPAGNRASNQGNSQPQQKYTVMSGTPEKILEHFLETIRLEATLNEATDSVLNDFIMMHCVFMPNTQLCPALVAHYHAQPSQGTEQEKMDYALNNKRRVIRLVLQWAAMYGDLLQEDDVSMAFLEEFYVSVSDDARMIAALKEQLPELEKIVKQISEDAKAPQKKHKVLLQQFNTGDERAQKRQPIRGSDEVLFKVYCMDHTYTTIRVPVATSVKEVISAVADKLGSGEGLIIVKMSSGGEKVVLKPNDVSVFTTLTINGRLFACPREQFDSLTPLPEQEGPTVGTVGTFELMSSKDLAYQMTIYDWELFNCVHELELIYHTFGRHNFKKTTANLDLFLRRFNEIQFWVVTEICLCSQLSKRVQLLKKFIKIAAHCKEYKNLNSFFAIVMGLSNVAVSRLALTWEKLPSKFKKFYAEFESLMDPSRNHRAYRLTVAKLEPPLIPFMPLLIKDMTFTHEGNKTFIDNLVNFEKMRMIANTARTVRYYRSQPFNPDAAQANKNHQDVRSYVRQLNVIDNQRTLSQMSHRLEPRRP

In the case of `C=C1CCC[C@]2(C)C[C@H]3OC(=O)[C@H](CNCCc4ccccc4OC)C3CC12` (stereo partly specified), the Potency result in experiment [1] is “inactive”. For the same compound, the max response in [2] is -12.1% (inactive).

Regarding `Cc1ccc(P(=O)(CSC(=N)N)c2ccc(C)cc2)cc1`, the Potency entry in experiment [1] and in [3] was “inactive” in each case. For the same compound, the outcome in experiment [4] and in [6] was inactive. Also, the figures for the activation in experiment [5] and in experiment [7] were -5.01% [at 17.1 µM] (inactive) and -0.0561% [at 30.8 µM] (inactive), respectively.

As to `COCCn1c(=O)c(-c2ccccc2)nc2cnc(N3CCNCC3)nc21`, the Potency was > 11.4 µM (inactive) in experiment [8], > 9.22 µM (inactive) in experiment [9], > 46 µM (inactive) in [10] and 3.16 µM (active) in experiment [13]. For the same compound, the outcome in experiment [11] was inactive. Moreover, the Potency entry in [12] and in experiment [14] was “inactive” each time.

On to `Cc1nc2cnc(N3CCN(C)CC3)nc2n(-c2ccccc2)c1=O`, for which the activity change, negative = inhibition in experiment [15] was -10.2% (inactive); in experiment [17], -6.35% (inactive); in experiment [19] (at 57.5 µM (top of the series)), 2.71% (inactive). The Potency in experiment [16] is 3.98 µM (active); in [9], > 9.22 µM (inactive); in experiment [10], > 46 µM (inactive). Further, the activity, negative = inhibition in [18] is -7.64% (inactive). Further, the compound was called inactive in [11]. For the same compound, the Potency result in [12], in experiment [20], in [21], in [22], in experiment [23] and in [14] was “inactive” each time. Further, the max response in experiment [19] (measured here: cell count channel max response) stood at 7.22%; in experiment [19] (measured here: lipid channel max response), 7.19%.
